# Inconclusive results are not listed. Activity calls are given as the source filed them. Unless noted, calls come from the whole dose curve; as a rule, active = well fitted curve in the direction sought with a large enough effect; inconclusive = small, poorly fitted or top-dose-only effect, or another doubt; inactive = no such curve, though single readings can be large; an effect the other way counts as inactive or inconclusive.
# Assays:
# [1] = target: Lysosomal acid glucosylceramidase (Homo sapiens) (UniProt P04062); assay: Glucocerebrosidase-p2 (AID 348; in the data active = potency below about 10 µM; note: potency is the fitted concentration of half-maximal effect); conditions: purified GBA, blue fluorogenic substrate, 40 min
# Summary of the method: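 Compounds titrated from 0.6 nM upwards against 0.2 nM enzyme in pH 5.9 citric acid/KH2PO4, taurocholate, tween-20; blue fluorogenic substrate 80 uM, 40 min room temperature, stopped and read Ex 365/Em 440 for AC50.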
# [2] = AP1 Signaling Pathway (AID 357; active = well fitted curve in either direction with a large enough effect, not every such curve was filed as active;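 note: ME-180 reporter cells stimulated with EGF at its EC50 level; % is set by controls: 0 for no effect and ±100 for the full control effect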); conditions: ME-180 AP-1-bla reporter, EGF-induced, beta-lactamase ratio, 5 h; at 7.69 µM (top of the series) unless noted
# Summary of the method: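 Cells are seeded overnight, exposed to compound titrations and an EC50 level of EGF for 5 hours at 37 °C, then loaded with CCF4 dye for 2.5 hours. Beta-lactamase activity under the AP-1 element is read as a blue/green ratio.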
# [3] = target: Cytochrome P450 1A2 (Homo sapiens) (UniProt P05177); assay: p450-cyp1a2 (AID 410; calls by dose curve; note: potency is the fitted concentration of half-maximal effect;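 for activity change, negative = inhibition: -100% = full effect of reference inhibitor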); conditions: recombinant CYP1A2, luciferin-ME demethylation, luminescence; series mostly up to 57 µM
# Summary of the method: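 Inhibition was calculated relative to 57 uM furafylline (full inhibition). The reaction used human CYP1A2 at 20nM with Luciferin-ME at its Km, 100uM, driven by an NADPH-regenerating system for 60 min at room temperature.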
# [4] = NFAT Signaling Pathway (AID 444; active = well fitted curve in either direction with a large enough effect, not every such curve was filed as active;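 note: carbachol stimulus at about its EC50 of 1 µM final; % is set by controls: 0 for no effect and ±100 for the full control effect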); conditions: Jurkat NFAT-bla M1, carbachol, beta-lactamase ratio, 5 h; at 7.69 µM (top of the series) unless noted
# Summary of the method: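 Jurkat cells with NFAT-driven β-lactamase reporter and co-expressed M1 receptor, stimulated with carbachol (final 1 uM, ~EC50), compound titration, 5 h at 37 °C. CCF4 loaded 1 h at RT; 460/530 nm ratio gave %activity and AC50.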
# [5] = target: Glucocorticoid receptor (Homo sapiens) (UniProt P04150); assay: GR-GFP Redistribution (AID 450;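 active = compounds whose dose series gives a full or clear partial fitted curve of increased nuclear translocation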; note: potency is the fitted concentration of half-maximal effect); conditions: U2OS GR-GFP nuclear translocation, laser cytometry, 2 h
# [6] = target: Glucocorticoid receptor (Homo sapiens) (UniProt P04150); assay: GR-EFC Redistribution (AID 451; calls by dose curve; note: potency is the fitted concentration of half-maximal effect); conditions: CHO-K1 GR-EFC translocation, beta-gal luminescence, 2 h
# Summary of the method: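 CHO-K1 cells expressing nuclear EA and GR-ED fragments of b-gal; compounds titrated up to 46 uM final, 2 h at 37 C. GR nuclear translocation read as complemented b-gal luminescence after 1 h RT detection.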
# [7] = target: Mitogen-activated protein kinase 10 (Mus musculus) (UniProt Q61831); assay: JNK3 AlphaScreen Assay (AID 530; active = well fitted curve in either direction with a large enough effect, not every such curve was filed as active;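 note: kinase came from lysate of stimulated human HepG2 cells; signal reports phosphorylation of biotinylated GST-cJun 1-79 at Ser73 with 10 µM ATP; % is set by controls: 0 for no effect and ±100 for the full control effect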); conditions: JNK3 lysate, c-Jun phosphorylation; series mostly up to 57.1 µM
# Summary of the method: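 qHTS format: compounds tested as titrations against IL-1beta/TNF-alpha-activated HepG2 lysate JNK3 with biotin-GST-cJun substrate and 10 uM ATP at room temperature. Loss of anti-phospho-cJun AlphaScreen signal indicates inhibition.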
# [8] = target: 3',5'-cyclic-AMP phosphodiesterase 4B (Homo sapiens) (UniProt Q07343); assay: qHTS Assay for Inhibitors of PDE-IV (AID 607; active = well fitted activation curve with a large enough effect in the main read-out, with a control signal flat, not every such curve was filed as active; note: % of control where 0% means no effect); conditions: HEK293 ACTOne CNG channel cells, membrane potential fluorescence; series mostly up to 22.9 µM
# Summary of the method: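 ACTOne HEK293 cells carry a modified cAMP-gated CNG channel and express endogenous PDE4; plated 1000 cells/well, compounds up to 22.9 uM final. Membrane-potential dye fluorescence (ex 535/em 590) was read; parental cells received 10 uM forskolin + 100 uM RO 20-1724.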
# [9] = target: Cytochrome P450 3A4 (Homo sapiens) (UniProt P08684); assay: qHTS Assay for Inhibitors and Substrates of Cytochrome P450 3A4 (AID 884); conditions: recombinant CYP3A4, Luciferin-PPXE luminescence; series mostly up to 57.1 µM; note: potency is the fitted concentration of half-maximal effect; nearly all actives have a fitted effect of over 50% in size
# Summary of the method: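 20 nM human CYP3A4 with 25 uM Luciferin-PPXE (at KM) in 200 mM KPO4, preincubated 10 min with compound; NADPH regeneration started a 60 min RT reaction. Luciferin detected by luminescence, normalized to 57 uM ketoconazole as full inhibition.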
# [10] = target: Cytochrome P450 3A4 (Homo sapiens) (UniProt P08684); assay: qHTS Assay for Activators of Cytochrome P450 3A4 (AID 885); conditions: recombinant CYP3A4, Luciferin-PPXE luminescence, 60 min; series mostly up to 57.1 µM; note: nearly all actives have a fitted effect of over 65% in size
# Summary of the method: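 20nM CYP3A4 + 25uM Luciferin-PPXE (=KM), 200mM KPO4; cpd 10 min RT; NADPH regen, 60 min RT; stop w/ detection buffer, 20 min; luminescence. Normalized to 57 uM ketoconazole.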
# [11] = Confirmation and Secondary Assay for Modulators of Hemoglobin Beta Chain Splicing at IVS2 654 locus (AID 910); conditions: HeLa EGFP-654 splicing reporter, GFP fluorescence, 48 h; series mostly up to 38.3 µM;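 note: HeLa cells stably carrying EGFP split by mutant beta-globin IVS2-654 intron; % of control where 0% means no effect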
# Summary of the method: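 HeLa cells stably expressing EGFP interrupted by β-globin IVS2-654 intron, seeded overnight in Opti-MEM/2% FCS, then treated 2 days at 37 °C. Restored splicing read as total peak GFP intensity per well by laser scanning cytometry (488 nm excitation, 500–520 nm emission); 500 nM antisense PNA as control.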
# [12] = qHTS Assay for Lipid Storage Modulators (AID 1519; calls by dose curve); conditions: Drosophila S3 cells, BODIPY lipid droplet/cell ratio, laser cytometry, cells loaded with oleic acid; for activity change, negative = inhibition: at 57.5 µM (top of the series)
# Summary of the method: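 Cells seeded at 5,000 per well were treated with compounds over a concentration series and loaded with oleic acid (400 uM, as added). Lipid droplet fluorescence (488 nm excitation, 500-530 nm channel) was read by laser-scanning cytometry and normalized to 20 uM Triacsin C.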
# [13] = target: Ubiquitin carboxyl-terminal hydrolase 1 (Homo sapiens) (UniProt O94782); assay: Inhibitors of USP1/UAF1: Pilot qHTS (AID 504865); conditions: purified USP1/UAF1, Ub-rhodamine cleavage fluorescence; series mostly up to 54.9 µM; note: nearly all actives have a fitted effect of over 35% in size; note: potency is the fitted concentration of half-maximal effect
# Summary of the method: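 In 50mM HEPES pH 7.8 containing 0.5mM EDTA, 1mM TCEP, 0.1 mg/ml BSA and 0.01% Tween-20, 1nM USP1/UAF1 is exposed to compound for 15 min, then Ub-Rho (150nM final) is added and fluorescence is read over time.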
# [14] = Primary qHTS for small molecule stabilizers of the endoplasmic reticulum resident proteome: Secreted ER Calcium Modulated Protein (SERCaMP) assay (AID 1508630); conditions: SH-SY5Y GLuc-SERCaMP (Gaussia luciferase released on ER calcium loss) secretion, thapsigargin, luminescence; series mostly up to 38.4 µM; note: % is set by controls: 0 for no effect and ±100 for the full control effect
# Summary of the method: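 GLuc-SERCaMP-expressing SH-SY5Y cells, pretreated 16 h with compound, are challenged with thapsigargin to empty ER calcium stores; after 4 h, coelenterazine is added directly to the medium and luminescence is imaged.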
# [15] = Confirmation and Secondary Assay for Modulators of Hemoglobin Beta Chain Splicing at IVS2 705 locus (AID 930); conditions: HeLa EGFP-705 splicing reporter, GFP fluorescence, 48 h; series mostly up to 38.3 µM;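 note: HeLa cells stably expressing the EGFP-705 splicing reporter; GFP fluorescence per well restored by corrected splicing of the IVS2-705 intron in EGFP; % of control where 0% means no effect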
# Summary of the method: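 HeLa EGFP-705 reporter; 500 cells/well, o/n 37C 5% CO2; cpd 2 d; 488 ex/500-520 em laser scan; total peak GFP intensity/well. Ref: 500 nM […] antisense PNA.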
# [16] = Stat Signaling Pathway (AID 446; active = well fitted curve in either direction with a large enough effect, not every such curve was filed as active); conditions: ME-180 SIE beta-lactamase reporter, IL-6 stimulated, 5 h; at 7.69 µM (top of the series) unless noted
# Summary of the method: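 ME-180 SIE-bla cells; overnight plating; cpd + IL-6 40 pM, 5 h, 37 C; LiveBLAzer 2.5 h RT; 460/530 nm emission ratio. Normalized to 300 pM IL-6 and 125 nM JAK inhibitor controls.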
# [17] = target: Cytochrome P450 2C9 (Homo sapiens) (UniProt P11712); assay: qHTS Assay for Inhibitors and Substrates of Cytochrome P450 2C9 (AID 883); conditions: recombinant CYP2C9, luciferin-H luminescence, 60 min; series mostly up to 57.1 µM; note: % is set by controls: 0 for no effect and ±100 for the full control effect; nearly all actives have a fitted effect of over 60% in size
# Summary of the method: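 Human CYP2C9 (10nM) with Luciferin-H at 100uM (its KM) in 25mM KPO4; compound preincubated 10 min at 37C, then NADPH regeneration for 60 min at 37C. Luciferin read by luminescence after detection reagent; normalized to 57uM sulphaphenazole as full inhibition.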
# [18] = measured here: cell count channel max response
# [19] = measured here: lipid channel max response
# Chain of Cytochrome P450 1A2 (Homo sapiens) (P05177 whole entry, looked up): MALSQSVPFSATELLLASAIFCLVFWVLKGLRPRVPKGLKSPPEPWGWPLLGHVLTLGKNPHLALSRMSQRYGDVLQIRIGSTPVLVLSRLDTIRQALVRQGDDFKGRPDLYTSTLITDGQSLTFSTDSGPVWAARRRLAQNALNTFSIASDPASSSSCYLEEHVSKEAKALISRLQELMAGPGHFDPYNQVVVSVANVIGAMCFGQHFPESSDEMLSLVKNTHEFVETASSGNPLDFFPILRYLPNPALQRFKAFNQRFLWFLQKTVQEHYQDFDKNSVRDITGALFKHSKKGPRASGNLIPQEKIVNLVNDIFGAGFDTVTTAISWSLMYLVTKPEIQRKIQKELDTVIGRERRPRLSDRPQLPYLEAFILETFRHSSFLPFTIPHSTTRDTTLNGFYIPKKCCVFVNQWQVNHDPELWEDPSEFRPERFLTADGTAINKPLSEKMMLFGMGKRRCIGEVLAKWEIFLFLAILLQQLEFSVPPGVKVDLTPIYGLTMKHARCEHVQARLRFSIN
# Chain of Lysosomal acid glucosylceramidase (Homo sapiens) (P04062 whole entry, looked up): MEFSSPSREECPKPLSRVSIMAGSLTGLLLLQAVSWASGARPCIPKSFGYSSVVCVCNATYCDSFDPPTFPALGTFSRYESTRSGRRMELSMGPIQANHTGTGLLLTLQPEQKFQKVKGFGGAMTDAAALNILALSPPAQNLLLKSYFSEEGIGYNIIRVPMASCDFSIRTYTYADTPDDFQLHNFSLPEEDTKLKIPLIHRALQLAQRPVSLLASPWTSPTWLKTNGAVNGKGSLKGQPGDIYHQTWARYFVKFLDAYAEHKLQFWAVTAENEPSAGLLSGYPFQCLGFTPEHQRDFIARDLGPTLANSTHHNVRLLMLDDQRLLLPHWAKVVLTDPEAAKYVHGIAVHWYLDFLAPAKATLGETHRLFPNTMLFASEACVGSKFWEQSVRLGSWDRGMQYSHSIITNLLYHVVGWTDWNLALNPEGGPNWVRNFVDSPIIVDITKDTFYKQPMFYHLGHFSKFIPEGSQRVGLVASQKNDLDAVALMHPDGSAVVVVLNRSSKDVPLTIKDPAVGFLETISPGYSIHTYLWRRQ
# Chain of Cytochrome P450 3A4 (Homo sapiens) (P08684 whole entry, looked up): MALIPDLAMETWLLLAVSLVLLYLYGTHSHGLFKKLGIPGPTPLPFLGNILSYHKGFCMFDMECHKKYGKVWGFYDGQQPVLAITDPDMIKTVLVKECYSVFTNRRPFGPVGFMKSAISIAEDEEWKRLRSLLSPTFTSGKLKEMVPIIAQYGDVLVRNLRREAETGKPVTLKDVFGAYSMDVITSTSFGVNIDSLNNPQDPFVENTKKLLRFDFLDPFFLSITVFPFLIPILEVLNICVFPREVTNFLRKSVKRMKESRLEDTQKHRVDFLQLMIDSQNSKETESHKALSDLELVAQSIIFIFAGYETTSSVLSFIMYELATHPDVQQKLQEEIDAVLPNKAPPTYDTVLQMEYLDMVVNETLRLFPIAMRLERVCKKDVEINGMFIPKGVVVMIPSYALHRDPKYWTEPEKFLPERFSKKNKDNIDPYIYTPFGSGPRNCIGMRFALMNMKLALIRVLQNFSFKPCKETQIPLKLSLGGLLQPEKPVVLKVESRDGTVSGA
# Chain of 3',5'-cyclic-AMP phosphodiesterase 4B (Homo sapiens) (Q07343 whole entry, looked up): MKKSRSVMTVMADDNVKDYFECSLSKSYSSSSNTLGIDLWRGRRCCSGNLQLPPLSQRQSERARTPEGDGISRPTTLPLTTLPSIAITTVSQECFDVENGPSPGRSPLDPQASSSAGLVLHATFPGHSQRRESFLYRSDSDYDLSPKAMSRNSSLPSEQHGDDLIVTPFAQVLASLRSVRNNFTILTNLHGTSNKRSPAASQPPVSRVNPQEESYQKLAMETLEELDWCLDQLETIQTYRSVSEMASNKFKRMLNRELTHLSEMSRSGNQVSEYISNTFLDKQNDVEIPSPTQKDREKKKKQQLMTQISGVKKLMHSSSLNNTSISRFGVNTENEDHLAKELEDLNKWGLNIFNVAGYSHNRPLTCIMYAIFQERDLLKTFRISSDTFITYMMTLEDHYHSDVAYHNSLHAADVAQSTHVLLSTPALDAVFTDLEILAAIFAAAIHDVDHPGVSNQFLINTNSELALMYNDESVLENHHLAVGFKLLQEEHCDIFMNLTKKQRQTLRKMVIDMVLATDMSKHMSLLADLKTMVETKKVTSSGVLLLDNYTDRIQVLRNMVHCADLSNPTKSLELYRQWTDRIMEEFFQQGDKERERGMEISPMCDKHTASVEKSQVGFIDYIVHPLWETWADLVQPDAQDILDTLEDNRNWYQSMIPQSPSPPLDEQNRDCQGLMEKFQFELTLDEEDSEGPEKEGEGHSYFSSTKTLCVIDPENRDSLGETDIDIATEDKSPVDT
# Chain of Glucocorticoid receptor (Homo sapiens) (P04150 whole entry, looked up, the tested form may be a part): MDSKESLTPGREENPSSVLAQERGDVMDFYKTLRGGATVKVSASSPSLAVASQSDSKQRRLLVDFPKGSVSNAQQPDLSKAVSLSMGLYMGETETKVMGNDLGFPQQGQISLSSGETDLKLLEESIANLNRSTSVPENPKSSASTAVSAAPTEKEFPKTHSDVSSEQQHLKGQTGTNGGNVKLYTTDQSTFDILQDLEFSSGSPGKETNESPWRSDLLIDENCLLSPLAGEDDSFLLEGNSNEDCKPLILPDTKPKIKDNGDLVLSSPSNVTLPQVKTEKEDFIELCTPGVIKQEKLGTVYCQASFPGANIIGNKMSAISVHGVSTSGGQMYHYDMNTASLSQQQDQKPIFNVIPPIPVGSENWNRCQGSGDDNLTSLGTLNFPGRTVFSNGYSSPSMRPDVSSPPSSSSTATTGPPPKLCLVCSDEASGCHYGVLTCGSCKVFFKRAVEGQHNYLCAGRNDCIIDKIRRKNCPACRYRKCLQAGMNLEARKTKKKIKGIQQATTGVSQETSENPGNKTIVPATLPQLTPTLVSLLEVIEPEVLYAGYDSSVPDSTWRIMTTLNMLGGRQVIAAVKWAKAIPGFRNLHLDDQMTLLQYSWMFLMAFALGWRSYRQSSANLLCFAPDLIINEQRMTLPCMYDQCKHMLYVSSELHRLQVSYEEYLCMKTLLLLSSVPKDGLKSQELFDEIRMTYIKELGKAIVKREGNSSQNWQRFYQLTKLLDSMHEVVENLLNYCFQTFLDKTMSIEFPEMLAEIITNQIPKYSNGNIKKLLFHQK
# Chain of Ubiquitin carboxyl-terminal hydrolase 1 (Homo sapiens) (O94782 whole entry, looked up): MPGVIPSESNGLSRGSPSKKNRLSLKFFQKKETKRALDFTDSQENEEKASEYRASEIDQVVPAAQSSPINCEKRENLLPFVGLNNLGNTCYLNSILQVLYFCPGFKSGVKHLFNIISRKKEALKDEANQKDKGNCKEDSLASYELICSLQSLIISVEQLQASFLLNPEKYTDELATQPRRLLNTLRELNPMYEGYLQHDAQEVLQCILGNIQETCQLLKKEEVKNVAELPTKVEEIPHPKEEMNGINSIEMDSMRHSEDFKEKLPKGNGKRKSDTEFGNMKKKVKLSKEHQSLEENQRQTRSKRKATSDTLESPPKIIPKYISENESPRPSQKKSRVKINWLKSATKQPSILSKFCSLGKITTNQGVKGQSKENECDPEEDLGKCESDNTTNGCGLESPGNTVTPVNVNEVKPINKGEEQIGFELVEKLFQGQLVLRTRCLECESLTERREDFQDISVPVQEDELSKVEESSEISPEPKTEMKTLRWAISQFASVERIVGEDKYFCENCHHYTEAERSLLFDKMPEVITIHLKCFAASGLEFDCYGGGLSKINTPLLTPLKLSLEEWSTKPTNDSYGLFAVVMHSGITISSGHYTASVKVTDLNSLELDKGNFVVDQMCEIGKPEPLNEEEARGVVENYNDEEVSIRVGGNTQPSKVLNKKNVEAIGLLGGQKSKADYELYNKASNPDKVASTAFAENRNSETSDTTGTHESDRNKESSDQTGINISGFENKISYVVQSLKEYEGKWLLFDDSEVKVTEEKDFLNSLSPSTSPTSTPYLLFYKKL
# Chain of Cytochrome P450 2C9 (Homo sapiens) (P11712 whole entry, looked up): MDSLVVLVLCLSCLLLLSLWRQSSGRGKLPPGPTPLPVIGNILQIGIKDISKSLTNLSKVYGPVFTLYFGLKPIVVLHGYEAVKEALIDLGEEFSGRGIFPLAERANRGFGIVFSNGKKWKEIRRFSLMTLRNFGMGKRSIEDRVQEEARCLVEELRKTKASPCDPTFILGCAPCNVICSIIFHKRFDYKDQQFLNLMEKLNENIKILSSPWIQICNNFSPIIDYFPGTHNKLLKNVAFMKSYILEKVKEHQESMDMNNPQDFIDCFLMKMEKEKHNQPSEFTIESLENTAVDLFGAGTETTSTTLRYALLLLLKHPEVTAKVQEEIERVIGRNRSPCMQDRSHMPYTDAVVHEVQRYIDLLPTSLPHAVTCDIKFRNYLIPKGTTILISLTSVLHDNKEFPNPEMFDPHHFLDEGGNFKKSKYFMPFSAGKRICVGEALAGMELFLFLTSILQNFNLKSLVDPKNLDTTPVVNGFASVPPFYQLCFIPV
Structure (SMILES),Potency [1],"activity change, negative = inhibition [2]",Potency [3],"activity change, negative = inhibition [4]",Potency [5],Potency [6],outcome [7],Potency [8],Potency [9],Potency [10],outcome [11],"activity change, negative = inhibition [12]","max response [12, 18] [%]","max response [12, 19] [%]",Potency [13],Potency [14],outcome [15],"activity, negative = inhibition [16]",Potency [17]
COc1ccccc1-c1cncnc1NCCc1cnc[nH]1,> 11.4 µM (inactive),1.24% (inactive),1.26 µM (active),3.21% (inactive),> 46 µM (inactive),> 46 µM (inactive),inactive,inactive,0.398 µM (active),inactive,inactive,11.3% (inactive),12.9,26.1,inactive,inactive,–,–,–
COc1cccc(-c2nccc(NCc3cccc(C)c3)n2)c1,> 11.4 µM (inactive),-15.4% (inactive),0.316 µM (active),-2.73% (inactive),> 46 µM (inactive),> 46 µM (inactive),inactive,inactive,3.98 µM (active),inactive,inactive,7.01% (inactive),-6.39,-3.6,35.5 µM (active),inactive,inactive,–,–
COc1ccc(C(=O)N2CCC3(CC2)CN(Cc2ccc(C#N)cc2)C3)cc1,> 11.4 µM (inactive),11% (inactive),inactive,-0.922% (inactive),–,–,inactive,inactive,–,inactive,–,-3% (inactive),13.1,11.7,–,inactive,–,8.44% (inactive),–
O=C(c1ccncc1)N1CCC2(CC1)CN(c1ncccn1)C2,> 11.4 µM (inactive),7.49% (inactive),6.31 µM (active),6.22% (inactive),–,–,inactive,inactive,–,–,–,0.437% (inactive),22.4,23.6,–,inactive,–,-10.2% (inactive),–
COc1ccc(-c2nc3cnc(N4CCNCC4)nc3n(Cc3ccc(F)cc3)c2=O)cc1,> 11.4 µM (inactive),83.5% [activator] (active),inactive,88% [activator] (active),> 9.22 µM (inactive),> 46 µM (inactive),inactive,–,–,inactive,–,4.56% (inactive),15.2,24.4,–,inactive,–,–,inactive

# — PubChem BioAssay (NCATS)
